# PubChem BioAssay AID1220 (Sanford-Burnham Center for Chemical Genomics, 2008)
# Hit rate of the full screen: of about 190,000 compounds, about 1,300 (0.68%) were called active. Cut-off read from the data, not from the text of the source: active = inhibition above about 50%; inactive = the rest. The entries come from a sample that favours actives as a whole.
# Biological target: Mannose-6-phosphate isomerase (Homo sapiens) (UniProt P34949)
# Test: human PMI inhibitors, high substrate, primary screen, biochemical, fluorescence intensity, high mannose 6-phosphate (AID 1220)
# Conditions: recombinant PMI enzyme, coupled fluorescence intensity; at 20 µM; stronger effect = higher value
# Sequence of Mannose-6-phosphate isomerase (Homo sapiens) (P34949 whole entry, looked up): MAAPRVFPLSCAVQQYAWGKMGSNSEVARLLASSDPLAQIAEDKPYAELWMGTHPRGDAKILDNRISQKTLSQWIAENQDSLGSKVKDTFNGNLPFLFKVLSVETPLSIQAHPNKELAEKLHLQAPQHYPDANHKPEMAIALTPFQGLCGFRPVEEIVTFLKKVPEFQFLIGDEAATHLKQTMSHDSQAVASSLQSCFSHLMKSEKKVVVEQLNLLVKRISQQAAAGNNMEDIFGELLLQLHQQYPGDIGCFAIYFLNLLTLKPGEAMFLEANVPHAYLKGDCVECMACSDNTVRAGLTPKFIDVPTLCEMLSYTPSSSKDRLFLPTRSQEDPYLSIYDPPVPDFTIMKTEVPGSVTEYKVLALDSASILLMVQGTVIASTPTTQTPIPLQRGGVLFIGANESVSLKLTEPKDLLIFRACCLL
row,Structure (SMILES),inhibition
1,COCCn1c(C)cc(C(=O)COc2ccc(C)nc2[N+](=O)[O-])c1C,51.6% (active)
2,COc1ccc2nc(C)cc(SCC(=O)NNC(=O)COc3cccc4ccccc34)c2c1,-3% (inactive)
3,CCOC(=O)c1cc2occc2n1CC(=O)Nc1ccc(OC)cc1OC,9% (inactive)
4,COc1ccc2nc3ccccc3nc2c1NC(=O)c1ccc(Cl)cc1Cl,17.8% (inactive)
5,Cc1ccc(OCC(=O)c2cc(C)c(C)cc2C)c([N+](=O)[O-])n1,4.2% (inactive)
6,Cc1sc2cc3c(c(C(=O)c4ccccc4)[n+]2c1C)-c1cccc2cccc-3c12,-1.5% (inactive)
7,COc1cccc2c(=O)c(SC(F)(F)C(F)C(F)(F)F)c(C)[nH]c12 (centres undefined),6.8% (inactive)
8,CCc1c(C(=O)Nc2ccc(OC)c(Cl)c2)[nH]c(C)c1C(C)=O,-0.2% (inactive)
9,COc1ccc(C(=O)/C=C/Nc2ccc([N+](=O)[O-])cc2)cc1,-10.3% (inactive)
10,Nc1ccc(OCC(O)C[n+]2ccc(CCS(=O)(=O)[O-])cc2)cc1 (centres undefined),53.8% (active)
11,CC(C)CC(=O)NC(=S)Nc1ccccn1,-9.5% (inactive)
12,Cc1ccc(NC2=C/C(=N/S(=O)(=O)c3cccs3)c3ccccc3C2=O)cc1C,31.2% (inactive)
13,COCC(C)NC(C(=O)Nc1ccc(C)c(Cl)c1)c1ccccc1 (centres undefined),1.8% (inactive)
14,O=C1CC(c2ccccc2)n2nc(NC(=O)c3cccnc3)nc2N1 (centres undefined),-4.6% (inactive)
15,O=C(Oc1ccc(Cl)c2cccnc12)N1CCOCC1,8.2% (inactive)
16,COc1cc(NCCCCCCCN)c2ncccc2c1,50.3% (active)
17,CCOc1cc(/C=C2\C(=O)N(Cc3ccco3)C(C)=C2C(=O)OC)ccc1O,68.2% (active)
18,Cc1cc(=O)c2ccccc2s1,0.5% (inactive)
19,CCCn1c(C)cc(C(=O)COc2ccc(C)nc2[N+](=O)[O-])c1C,3.2% (inactive)
20,Cc1ccc(/C(C#N)=C\c2ccc(N3CCOCC3)o2)cc1,14.1% (inactive)
21,CC1(C)CC(=O)C(C2=NC(C)(C)Cc3ccccc32)=C(O)C1,-9.5% (inactive)
22,O=C(/C=C/c1ccco1)Nc1nc(-c2ccccn2)cs1,25.9% (inactive)
23,CSc1nsc(/C=C/Nc2ccc(O)cc2C)c1C#N,65.8% (active)

row,Structure (SMILES),inhibition
1,Cc1cc(C)c(S(=O)(=O)/N=C2\C=CC(=O)C(Cl)=C2)c(C)c1,-6.5% (inactive)
2,CC(=O)NNc1cc(N2CCOCC2)nc(N2CCOCC2)n1,11.3% (inactive)
3,CCCc1nc(SCC(=O)c2ccc(OC)cc2)c2c(=O)n(C)c(=O)n(C)c2n1,-2.5% (inactive)
4,Cc1nn(C)c(C)c1N=Cc1c(O)ccc2ccccc12,50.3% (active)
5,CC1=C(C)/C(=N\OS(=O)(=O)c2ccccc2)C=CC1=O,49% (inactive)
6,O=C(COc1ccccc1)NCCSCc1ccco1,5.1% (inactive)
7,CCOC(=O)C1=C(C)N(C)C(=O)NC1c1c(C)nn(-c2ccccc2)c1C (centres undefined),1.3% (inactive)
8,COc1ccc(Nc2nc(C)c(-c3ccccc3)s2)cc1,6.2% (inactive)
9,CCNC(=S)N1CCN(C(c2ccccc2)c2ccccc2)CC1,18.7% (inactive)
10,CCCC1C2CN(C(C)=O)CC=C2C(C#N)=C(N)C1(C#N)C#N (centres undefined),-10.2% (inactive)
11,Oc1ccc2cc(Br)ccc2c1CN1CCCC1,43.2% (inactive)
12,CCc1ccc2c(c1)C(c1cccs1)=NNC(c1cccnc1)=N2,3.3% (inactive)
13,CCN(CC)CCNC(=O)CSc1c2c(nc3cc(Cl)ccc13)CCCC2,56.3% (active)
14,CN(Cc1ccccc1)C(=O)CC(c1ccccc1)c1cc(Cl)ccc1O (centres undefined),4.5% (inactive)
15,COc1ccc(O)c(/C=N/NC(=O)c2ccc(CSc3nc(C)cc(C)n3)cc2)c1,-12.2% (inactive)
16,O=C(Oc1c(Cl)cc(Cl)c2cccnc12)N1CCOCC1,1.1% (inactive)
17,CC1CCC2C(=O)N(c3ccc(C(=O)Oc4cccc5cccnc45)cc3)C(=O)C2C1 (centres undefined),48.7% (inactive)
18,CCOC1(NC(=O)c2ccccc2)C(C)=CC(=O)C=C1C,49.2% (inactive)
19,COc1ccccc1NC(=O)Nc1nc(C(C)(C)C)cs1,56.3% (active)
20,O=C1C=CC2C(c3ccc4c(c3)OCO4)CC1N2Cc1ccccc1 (centres undefined),63.6% (active)
21,COc1ccc(OCCNc2cc(N3CCOCC3)ccc2[N+](=O)[O-])cc1,5.4% (inactive)
22,COCCNCC1C(Oc2ccc(Cl)cc2)C(=O)N1c1ccccc1C (centres undefined),50.7% (active)
23,Nc1ccccc1N1CCOCC1,-0.3% (inactive)

row,Structure (SMILES),inhibition
1,O=C(CN1CCN(c2ccc(O)cc2)CC1)NC(c1ccccc1)c1ccccc1,64% (active)
2,CCOc1cc2[nH]c(=S)n(C3CC3)c(=O)c2cc1OCC,2.9% (inactive)
3,C=C(C)C1Cc2c(C)nn(-c3ccccn3)c2C1 (centres undefined),-10.9% (inactive)
4,COc1cc(/C=N/NC(=O)c2cc(C)n(-c3ccc(F)cc3)c2C)cc(OC)c1O,51.9% (active)
5,COc1ccc(-c2noc(-c3cccnc3)n2)cc1OC,-11.6% (inactive)
6,O=C(/C=C/c1ccccc1Cl)Nc1ccncc1,-5.1% (inactive)
7,O=C(CCc1c[nH]c2ccccc12)NCc1ccco1,-5.8% (inactive)
8,COc1cc(/C=N/NC(N)=O)ccc1OC(=O)c1ccco1,3.7% (inactive)
9,CC(CC(C)C(=O)Nc1ccccc1C(C)(C)C)C(=O)O (centres undefined),-12.3% (inactive)
10,CCC(C)(C(=O)NC1CCCCC1)N(C(=O)C1CCC(=O)N1)c1ccc(C)cc1 (centres undefined),-0.7% (inactive)
11,COc1ccc(NC(=O)C(c2cc3c(cc2[N+](=O)[O-])OCO3)N2CCN(C=O)CC2)cc1 (centres undefined),65.9% (active)
12,CC1Cc2ccccc2N1C(=O)CSc1nnc(-c2ccccc2)c(-c2ccccc2)n1 (centres undefined),37.9% (inactive)
13,Cc1ccc(/C=N/Nc2nc(N3CCOCC3)nc(N3CCOCC3)n2)o1,-10.9% (inactive)
14,O=C(CN1CCN(c2ccccc2O)CC1)NC(c1ccccc1)c1ccccc1,15.4% (inactive)
15,Cc1ncc(S(=O)(=O)c2ccccc2)c(-c2ccccc2)n1,-4.6% (inactive)
16,CCOc1cc(N2CCOCC2)c(OCC)cc1NC(=O)c1ccc(OC(C)C)cc1,19.1% (inactive)
17,COc1cc(C2Nc3ccc4ncccc4c3C3=C2C(=O)CCC3)cc(OC)c1OC (centres undefined),52.8% (active)
18,O=C(COC(=O)c1ccc2c(=O)n3c(nc2c1)CCC3)NC1CCS(=O)(=O)C1 (centres undefined),-5.4% (inactive)
19,CCOC(=O)C1CCCN(C2CC(=O)N(c3ccc(C)cc3)C2=O)C1 (centres undefined),-2.1% (inactive)
20,Cn1c2ccccc2c2ncn(CCC3=CCCCC3)c(=O)c21,9.7% (inactive)
21,COc1ccc(-c2cnc(N)nc2-c2ccc(OC)cc2O)cc1,11.9% (inactive)
22,Nc1c(C(=O)NCc2ccco2)c2nc3ccccc3nc2n1CCc1ccccc1,34.8% (inactive)
23,COc1cccc(CNC(=O)CC(NC(C)=O)c2ccccc2)c1 (centres undefined),1% (inactive)
